According to PubChem BioAssay (NCI):
About 79,000 compounds went through this panel and 15% of them were active in at least one assay; those are over-represented in the sample as a whole. Unmarked numbers belong to inactive results. Calls of active or inactive are those of the source. Cut-off read from the data, not from the text of the source: active = growth inhibition above about 70%; inactive = the rest.

What was measured:
[1] = NCI Yeast Anticancer Drug Screen. Data for the rad52 strain (AID 147);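 note: 0% = growth of vehicle-treated control cultures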; details: S. cerevisiae rad52 mutant growth inhibition, hits give high values
How it was run: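 Inhibition of yeast growth, referenced to vehicle controls, was the measured output for a strain with defective DNA damage repair.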

[2] = NCI Yeast Anticancer Drug Screen. Data for the wt1 strain (AID 149);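 note: 0% = growth of vehicle-treated wt1 cultures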; details: S. cerevisiae wt1 strain (SPY 50644) growth inhibition, hits give high values
How it was run: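 Growth inhibition read against vehicle controls after compound exposure of the wt1 yeast strain.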

[3] = NCI Yeast Anticancer Drug Screen. Data for the rad50EPP+ strain (AID 151);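 note: 0% = growth of vehicle-treated control cultures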; details: S. cerevisiae rad50 mutant strain, hits give high values
How it was run: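 Genetically defined yeast (rad50EPP+, DNA damage repair alteration) is grown with compound, and inhibition of growth is expressed relative to vehicle-treated controls.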

[4] = NCI Yeast Anticancer Drug Screen. Data for the mgt1 strain (AID 153); details: S. cerevisiae mgt1 mutant growth inhibition, hits give high values
How it was run: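 In the mgt1 strain, test compounds were added and growth inhibition was determined relative to vehicle-treated controls.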

[5] = NCI Yeast Anticancer Drug Screen. Data for the rad50 strain (AID 155);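 note: 0% = growth of vehicle-only cultures of the same strain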; details: S. cerevisiae rad50 strain growth inhibition, hits give high values
How it was run: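 Readout: growth inhibition relative to vehicle-treated cultures. Compound exposure was carried out in a genetically defined yeast strain deficient in DNA damage repair.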

[6] = NCI Yeast Anticancer Drug Screen. Data for the mec2-1 strain (AID 157); details: S. cerevisiae mec2-1 strain, hits give high values
How it was run: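 Each compound was tested on mec2-1 yeast, a strain altered in DNA damage repair or cell cycle control. Growth inhibition is reported relative to vehicle.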

[7] = NCI Yeast Anticancer Drug Screen. Data for the rad14 strain (AID 159);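 note: 0% = growth of vehicle-treated control cultures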; details: S. cerevisiae rad14 strain growth inhibition, hits give high values
How it was run: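 Growth inhibition vs vehicle controls; genetically altered yeast strain (DNA damage repair defect) treated with test compounds.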

[8] = NCI Yeast Anticancer Drug Screen. Data for the sgs1 mgt1 strain (AID 161);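 note: 0% = growth of cultures given vehicle only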; details: S. cerevisiae sgs1 mgt1 strain, hits give high values
How it was run: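 Inhibition of yeast growth, normalised to vehicle-treated controls, is reported for a strain bearing genetic alterations in DNA damage repair.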

[9] = NCI Yeast Anticancer Drug Screen. Data for the CLN2oe strain (AID 163);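 note: 0% = growth of vehicle-only control cultures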; details: S. cerevisiae CLN2oe strain, hits give high values
How it was run: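 First, the altered yeast strain was treated with each compound; second, its growth was measured; finally, inhibition was derived by comparison with vehicle controls.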

[10] = NCI Yeast Anticancer Drug Screen. Data for the cln2 rad14 strain (AID 165);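 note: 0% = growth equal to vehicle treated cultures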; details: S. cerevisiae cln2 rad14 strain, hits give high values
How it was run: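 Test compounds were added to cln2 rad14 yeast cultures; inhibition of growth was then determined by comparison with vehicle treatment.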

[11] = NCI Yeast Anticancer Drug Screen. Data for the bub3 strain (AID 167); details: S. cerevisiae bub3 mutant strain, hits give high values
How it was run: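 Readout: yeast growth inhibition, expressed relative to vehicle-only wells. The test organism is a mutant strain from a panel with lesions in DNA repair or checkpoint genes.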

[12] = NCI Yeast Anticancer Drug Screen. Data for the wt2 strain (AID 169);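 note: 0% = growth of vehicle-treated yeast cultures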; details: S. cerevisiae wt2 strain growth inhibition, hits give high values
How it was run: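 The panel's yeast strains carry defined changes in DNA repair or cell cycle genes. Each strain is grown with compound, and growth loss is scored relative to vehicle.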

[13] = NCI Yeast Anticancer Drug Screen. Data for the mlh1 strain (AID 171);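 note: 0% = growth of vehicle-treated control cultures of the same strain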; details: S. cerevisiae mlh1 strain growth inhibition, hits give high values
How it was run: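 Inhibition values reflect reduced yeast growth in the presence of compound, referenced to vehicle controls, using a strain chosen for its alteration in DNA repair or cell cycle control.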

[14] = NCI Yeast Anticancer Drug Screen. Data for the sgs1 strain (AID 173);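 note: 0% = growth of vehicle-only control cultures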; details: S. cerevisiae sgs1 mutant, hits give high values
How it was run: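 Vehicle-treated cultures served as reference for growth inhibition of a yeast strain altered in DNA damage repair or cell cycle control after compound exposure.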

[15] = NCI Yeast Anticancer Drug Screen. Data for the mlh1 rad18 strain (AID 175); details: S. cerevisiae mlh1 rad18 strain growth inhibition, hits give high values
How it was run: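 Inhibition values reflect reduced growth of mutant yeast versus vehicle-treated controls following compound exposure; the mutations affect DNA damage repair.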

[16] = NCI Yeast Anticancer Drug Screen. Data for the rad18 strain (AID 177); details: S. cerevisiae rad18 mutant growth inhibition, hits give high values
How it was run: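 Steps: expose repair-mutant yeast to compound; measure growth; express as inhibition relative to vehicle control.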

[17] = at 5.0 µM (retest, dose inferred, filed as 0.5)
[18] = at 50.0 µM (retest, dose inferred, filed as 5.0)

Question: With `O=C(NO)Nc1cc(Cl)cc(Cl)c1` as the molecule, how does the growth inhibition ([1]; at 1.2 µM) read?
Answer: Its growth inhibition is 7%.

Question: And the growth inhibition ([1]; at 3.7 µM)?
Answer: Its growth inhibition is 39%.

Question: And the growth inhibition ([1]; at 11.0 µM)?
Answer: Its growth inhibition is 99% (active).

Question: And the growth inhibition ([1]; at 33.0 µM)?
Answer: The growth inhibition was 99% (active).

Question: What about the growth inhibition ([1]; at 100.0 µM) of the same molecule?
Answer: The growth inhibition was 97% (active).

Question: And the growth inhibition ([2]; at 1.2 µM)?
Answer: The growth inhibition was -3%.

Question: What about the growth inhibition ([2]; at 3.7 µM) of the same molecule?
Answer: The growth inhibition was -3%.

Question: And the growth inhibition ([2]; at 11.0 µM)?
Answer: The growth inhibition was 80% (active).

Question: And the growth inhibition ([2]; at 33.0 µM)?
Answer: The growth inhibition was 99% (active).

Question: What about the growth inhibition ([2]; at 100.0 µM) of the same molecule?
Answer: The growth inhibition was 98% (active).

Question: And the growth inhibition ([3]; at 1.2 µM)?
Answer: The growth inhibition was -4%.

Question: What about the growth inhibition ([3]; at 3.7 µM) of the same molecule?
Answer: Its growth inhibition is -4%.

Question: And the growth inhibition ([3]; at 11.0 µM)?
Answer: Its growth inhibition is 19%.

Question: What about the growth inhibition ([3]; at 33.0 µM) of the same molecule?
Answer: The growth inhibition was 88% (active).

Question: What about the growth inhibition ([3]; at 100.0 µM) of the same molecule?
Answer: The growth inhibition was 86% (active).

Question: And the growth inhibition ([4]; at 1.2 µM)?
Answer: The growth inhibition was -3%.

Question: What about the growth inhibition ([4]; at 3.7 µM) of the same molecule?
Answer: The growth inhibition was 16%.

Question: What about the growth inhibition ([4]; at 11.0 µM) of the same molecule?
Answer: The growth inhibition was 100% (active).

Question: What about the growth inhibition ([4]; at 33.0 µM) of the same molecule?
Answer: The growth inhibition was 99% (active).

Question: And the growth inhibition ([4]; at 100.0 µM)?
Answer: Its growth inhibition is 98% (active).

Question: What about the growth inhibition ([5]; at 1.2 µM) of the same molecule?
Answer: The growth inhibition was 7%.

Question: What about the growth inhibition ([5]; at 3.7 µM) of the same molecule?
Answer: The growth inhibition was 50%.

Question: What about the growth inhibition [5, 17] of the same molecule?
Answer: Its growth inhibition is 24%.

Question: And the growth inhibition ([5]; at 11.0 µM)?
Answer: Its growth inhibition is 99% (active).

Question: What about the growth inhibition ([5]; at 33.0 µM) of the same molecule?
Answer: The growth inhibition was 99% (active).

Question: And the growth inhibition [5, 18]?
Answer: The growth inhibition was 99% (active).

Question: And the growth inhibition ([5]; at 50.0 µM)?
Answer: Its growth inhibition is 99.3% (active).

Question: And the growth inhibition ([5]; at 100.0 µM)?
Answer: The growth inhibition was 96% (active).

Question: And the growth inhibition ([6]; at 1.2 µM)?
Answer: The growth inhibition was -2%.

Question: What about the growth inhibition ([6]; at 3.7 µM) of the same molecule?
Answer: The growth inhibition was 11%.

Question: And the growth inhibition [6, 17]?
Answer: Its growth inhibition is 0%.

Question: What about the growth inhibition ([6]; at 11.0 µM) of the same molecule?
Answer: Its growth inhibition is 99% (active).

Question: And the growth inhibition ([6]; at 33.0 µM)?
Answer: Its growth inhibition is 99% (active).

Question: And the growth inhibition [6, 18]?
Answer: The growth inhibition was 99% (active).

Question: What about the growth inhibition ([6]; at 50.0 µM) of the same molecule?
Answer: The growth inhibition was 99.2% (active).

Question: And the growth inhibition ([6]; at 100.0 µM)?
Answer: The growth inhibition was 98% (active).

Question: What about the growth inhibition ([7]; at 1.2 µM) of the same molecule?
Answer: Its growth inhibition is 8%.

Question: What about the growth inhibition ([7]; at 3.7 µM) of the same molecule?
Answer: Its growth inhibition is 20%.

Question: What about the growth inhibition ([7]; at 11.0 µM) of the same molecule?
Answer: Its growth inhibition is 99% (active).

Question: And the growth inhibition ([7]; at 33.0 µM)?
Answer: The growth inhibition was 98% (active).

Question: What about the growth inhibition ([7]; at 100.0 µM) of the same molecule?
Answer: The growth inhibition was 98% (active).

Question: And the growth inhibition [8, 17]?
Answer: Its growth inhibition is 58%.

Question: And the growth inhibition [8, 18]?
Answer: The growth inhibition was 99% (active).

Question: What about the growth inhibition ([8]; at 50.0 µM) of the same molecule?
Answer: Its growth inhibition is 98.8% (active).

Question: What about the growth inhibition ([9]; at 1.2 µM) of the same molecule?
Answer: Its growth inhibition is 7%.

Question: And the growth inhibition ([9]; at 3.7 µM)?
Answer: The growth inhibition was 26%.

Question: And the growth inhibition ([9]; at 11.0 µM)?
Answer: Its growth inhibition is 99% (active).

Question: And the growth inhibition ([9]; at 33.0 µM)?
Answer: The growth inhibition was 99% (active).

Question: What about the growth inhibition ([9]; at 100.0 µM) of the same molecule?
Answer: Its growth inhibition is 98% (active).

Question: And the growth inhibition [10, 17]?
Answer: Its growth inhibition is 21%.

Question: And the growth inhibition [10, 18]?
Answer: Its growth inhibition is 99% (active).

Question: And the growth inhibition ([10]; at 50.0 µM)?
Answer: The growth inhibition was 99% (active).

Question: What about the growth inhibition ([11]; at 1.2 µM) of the same molecule?
Answer: The growth inhibition was -2%.

Question: What about the growth inhibition ([11]; at 3.7 µM) of the same molecule?
Answer: The growth inhibition was 10%.

Question: What about the growth inhibition [11, 17] of the same molecule?
Answer: The growth inhibition was -17%.

Question: And the growth inhibition ([11]; at 11.0 µM)?
Answer: Its growth inhibition is 99% (active).

Question: And the growth inhibition ([11]; at 33.0 µM)?
Answer: Its growth inhibition is 99% (active).

Question: What about the growth inhibition [11, 18] of the same molecule?
Answer: Its growth inhibition is 99% (active).

Question: What about the growth inhibition ([11]; at 50.0 µM) of the same molecule?
Answer: The growth inhibition was 98.8% (active).

Question: What about the growth inhibition ([11]; at 100.0 µM) of the same molecule?
Answer: The growth inhibition was 98% (active).

Question: And the growth inhibition ([12]; at 1.2 µM)?
Answer: The growth inhibition was -3%.

Question: And the growth inhibition ([12]; at 3.7 µM)?
Answer: The growth inhibition was 6%.

Question: What about the growth inhibition ([12]; at 11.0 µM) of the same molecule?
Answer: Its growth inhibition is 98% (active).

Question: And the growth inhibition ([12]; at 33.0 µM)?
Answer: Its growth inhibition is 99% (active).

Question: And the growth inhibition ([12]; at 100.0 µM)?
Answer: The growth inhibition was 98% (active).

Question: What about the growth inhibition ([13]; at 1.2 µM) of the same molecule?
Answer: The growth inhibition was 4%.

Question: What about the growth inhibition ([13]; at 3.7 µM) of the same molecule?
Answer: The growth inhibition was 31%.

Question: What about the growth inhibition ([13]; at 11.0 µM) of the same molecule?
Answer: The growth inhibition was 99% (active).

Question: What about the growth inhibition ([13]; at 33.0 µM) of the same molecule?
Answer: The growth inhibition was 99% (active).

Question: What about the growth inhibition ([13]; at 100.0 µM) of the same molecule?
Answer: The growth inhibition was 97% (active).

Question: And the growth inhibition ([14]; at 1.2 µM)?
Answer: The growth inhibition was -2%.

Question: What about the growth inhibition ([14]; at 3.7 µM) of the same molecule?
Answer: Its growth inhibition is 54%.

Question: What about the growth inhibition ([14]; at 11.0 µM) of the same molecule?
Answer: The growth inhibition was 100% (active).

Question: What about the growth inhibition ([14]; at 33.0 µM) of the same molecule?
Answer: The growth inhibition was 100% (active).

Question: What about the growth inhibition ([14]; at 100.0 µM) of the same molecule?
Answer: The growth inhibition was 98% (active).

Question: What about the growth inhibition [15, 17] of the same molecule?
Answer: Its growth inhibition is 64%.

Question: What about the growth inhibition [15, 18] of the same molecule?
Answer: The growth inhibition was 99% (active).

Question: And the growth inhibition ([15]; at 50.0 µM)?
Answer: The growth inhibition was 99.3% (active).

Question: What about the growth inhibition ([16]; at 1.2 µM) of the same molecule?
Answer: Its growth inhibition is 3%.

Question: What about the growth inhibition ([16]; at 3.7 µM) of the same molecule?
Answer: Its growth inhibition is 34%.

Question: And the growth inhibition ([16]; at 11.0 µM)?
Answer: Its growth inhibition is 99% (active).

Question: What about the growth inhibition ([16]; at 33.0 µM) of the same molecule?
Answer: Its growth inhibition is 99% (active).

Question: What about the growth inhibition ([16]; at 100.0 µM) of the same molecule?
Answer: The growth inhibition was 98% (active).
